In PubChem BioAssay AID463193 (University of Pittsburgh Molecular Library Screening Center, 2010) one finds % cells with GFP-LC3 spots and toxicity data, which are given here for 42 compounds.

Each structure is given as a SMILES string. Out of some 190,000 compounds screened, about 1,900 (1%) were called active.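 How the source made its calls: active means percentage of spot-positive cells more than 3 SD above its plate mean, without a fluorescence outlier flag or 80% toxicity; inconclusive means no clear call, values can overlap the other calls; inactive means the rest.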 Many of the other results were omitted from the sample, so actives are more common in it than they were.

A short description of the assay: GFP-LC3 puncta formation changes – imaging, high-content, MEF GFP-LC3, primary screen (AID 463193).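 On % cells with GFP-LC3 spots: spot-positive cell cutoff set from DMSO-treated cells.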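 On toxicity: cell loss after 18 h compound exposure.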 The settings on record: autophagy, at 10 µM; % cells with GFP-LC3 spots: stronger effect = higher value; toxicity: measured here: cell loss, nuclei count.
For the compound `CC1Cc2ccccc2N1C1=CC(=O)CC(C)(C)C1` (centres undefined), the % cells with GFP-LC3 spots is 2.88% (inactive) and the toxicity was 3.93%.
For the compound `CC(=O)N/N=C(\C)c1ccc(Br)cc1Br`, the % cells with GFP-LC3 spots is 20.7% (inactive) and the toxicity turned out to be 2.43%.
On the same counts, the results for `CN1CCN(NC(=O)c2ccc(S(=O)(=O)N3CCCCCC3)cc2)CC1` are 1.83% (inactive) and 28%.
On the same counts, the results for `CC(C)NC(=O)NC(=O)CSc1nnc(-c2ccccc2F)n1N` are 4.07% (inactive) and -3.54%.
The like results for `O=C(CSc1cccc2cccnc12)N/N=C/c1cccnc1` were, in that order, 16.6% (inactive) and 24.2%.
For `N#C/C(=C\C1=C(N2CCOCC2)C(=C\c2ccccc2)/CC1)C(=O)Nc1ccccc1F`, the % cells with GFP-LC3 spots is 94.8% (active) and the toxicity stood at 9.15%.
On to `COc1ccc(-c2cc(C(F)(F)F)nc(SCCC(=O)NCc3ccco3)n2)cc1`, for which the % cells with GFP-LC3 spots was 14.8% (inactive) and the toxicity is 0.225%.
The like results for `CN(C)c1ccc(-n2cccc2/C=N/n2cnnc2)cc1` were, in that order, 4.65% (inactive) and -2.02%.
As to `Cc1ccc(NC(=O)c2ccccn2)cc1S(=O)(=O)N1CCOCC1`, the % cells with GFP-LC3 spots was 7.19% (inactive) and the toxicity came out at 21.1%.
`CCCC(=O)NC(C)C(c1cccs1)N1CCN(c2ccccc2)CC1` (centres undefined): the % cells with GFP-LC3 spots was 5.17% (active) and the toxicity was found to be 28.7%.
Take `COc1ccc(N2CCN(c3ccc([N+](=O)[O-])nc3)CC2)cc1`: the % cells with GFP-LC3 spots is 7.77% (inactive) and the toxicity worked out at 4.08%.
The like results for `Nc1ccc(Nc2ccccc2)cc1` were, in that order, 3.14% (inactive) and 23.3%.
On to `CCOCCCNC(=O)C(NC(=O)c1ccc(=O)[nH]c1)c1ccc(C)cc1` (centres undefined), for which the % cells with GFP-LC3 spots is 3.93% (inactive) and the toxicity worked out at -0.266%.
The like results for `CCCCN1C(=O)/C(=C2/C=CC=CN2C)SC1=S` were, in that order, 2.78% (inactive) and -16.3%.
The like results for `COc1ccc(-c2nc(N)sc2C2(O)C(=O)Nc3c(Br)cc(F)cc32)cc1OC` (centres undefined) were, in that order, 1.66% (inactive) and -1.9%.
The like results for `O=C(CCN1C(=O)C2C3C=CC(C3)C2C1=O)Oc1ccc2ccccc2c1` (centres undefined) were, in that order, 11.3% (inactive) and 19.4%.
As for `COc1ccc(C(=O)NNc2cc(C)nc(NNC(=O)c3ccc(OC)cc3)n2)cc1`, the % cells with GFP-LC3 spots is 0% (inactive) and the toxicity amounted to -3.42%.
For the compound `Cc1cccc(COc2ccccc2/C=N/Nc2ccc([N+](=O)[O-])cc2)c1`, the % cells with GFP-LC3 spots is 1.93% (inactive) and the toxicity is 8.3%.
As to `CNS(=O)(=O)c1ccc(NC(=O)C2CC(=O)N(c3ccc(Cl)cc3)C2)cc1` (centres undefined), the % cells with GFP-LC3 spots was 8.63% (inactive) and the toxicity was -13.2%.
Turning to `Cc1ccccc1CN1C[C@@H]2C[C@@H](c3ccc4nsnc4c3)N3CCC[C@@]23C1=O`, the % cells with GFP-LC3 spots is 34.4% (active) and the toxicity was 24.5%.
The like results for `CCOc1ccccc1NC(=O)c1cccnc1` were, in that order, 1.43% (inactive) and 1.42%.
On to `Fc1cccc2ncnc(OCc3ccccc3)c12`, for which the % cells with GFP-LC3 spots was 3.59% (inactive) and the toxicity turned out to be -3.11%.
`COc1ccc(Oc2coc3cc(OC(=O)c4cncc(Br)c4)ccc3c2=O)cc1`: the % cells with GFP-LC3 spots was 25.7% (active) and the toxicity was -11.8%.
The like results for `CC1(C)CCCC2=C1CC1C(=O)N(c3ccccc3)C(=O)C1C2` (centres undefined) were, in that order, 3.25% (inactive) and 1.28%.
On to `O=c1c2ccccc2nc(CSc2nnnn2-c2ccccc2)n1-c1ccccc1`, for which the % cells with GFP-LC3 spots is 39.8% (active) and the toxicity is -13.7%.
Take `Cc1nc2ccccc2cc1O`: the % cells with GFP-LC3 spots is 1.86% (inactive) and the toxicity was determined as -9.74%.
On the same counts, the results for `CC1c2nc3ccccc3n2C(CC(=O)NCCCN2CCOCC2)C(=O)N1Cc1ccccc1` (centres undefined) are 6.3% (inactive) and -3.99%.
The like results for `COc1ccc(N2CCN(c3ccc([N+](=O)[O-])cc3Cl)CC2)cc1` were, in that order, 3.9% (inactive) and 14.4%.
Turning to `CN(C)c1ccc(-n2cccc2/C=C2/SC(=Nc3ccc(F)cc3)NC2=O)cc1`, the % cells with GFP-LC3 spots was 93.2% (active) and the toxicity was -20.2%.
The like results for `Cc1cccc(N=C2NC(=O)/C(=C/c3cn(C)c4ccccc34)S2)c1` were, in that order, 2.55% (inactive) and 4.32%.
The like results for `CCCOc1ccc(N/C=C/C(=O)C(C)(C)C)cc1` were, in that order, 0.722% (inactive) and -6.8%.
The like results for `CC1=NN(C(=O)CCCc2ccccc2)C(O)(C(F)(F)F)C1` (centres undefined) were, in that order, 4.12% (active) and 3.92%.
Regarding `C=C1c2cc(CC)ccc2NC(=O)N1c1ccc(C)cc1`, the % cells with GFP-LC3 spots is 1.08% (inactive) and the toxicity is -2.35%.
On the same counts, the results for `O=C(CS(=O)(=O)c1ccccc1)Nc1ccc(S(=O)(=O)Nc2ccccn2)cc1` are 0.85% (inactive) and 0.1%.
Take `CCc1ccc2c(c1)C1(NN=C(c3ccccc3)S1)C(=O)N2` (centres undefined): the % cells with GFP-LC3 spots is 24.9% (active) and the toxicity worked out at 40.3%.
The like results for `Nc1nonc1-c1nc2ccccc2n1Cc1ccc(F)cc1` were, in that order, 17.1% (inactive) and 0.606%.
Regarding `CC(Nc1nc(N2CCCC2)nc2ccccc12)c1ccccc1` (centres undefined), the % cells with GFP-LC3 spots was 13.8% (active) and the toxicity was -2.79%.
Take `CCCCN(CC)C(=O)c1ccccc1Oc1ccccc1`: the % cells with GFP-LC3 spots is 7.48% (inactive) and the toxicity is -0.889%.
Regarding `CCOc1ccc(N(CC(=O)NCCc2ccc(OC)cc2)S(C)(=O)=O)cc1`, the % cells with GFP-LC3 spots is 1.57% (inactive) and the toxicity came out at -14.4%.
In the case of `CCN(CC)S(=O)(=O)c1cc([N+](=O)[O-])ccc1NNC(=O)Nc1ccccc1`, the % cells with GFP-LC3 spots is 2.34% (inactive) and the toxicity stood at -10.5%.
Turning to `O=C1CCCN1CCCNC(=S)Nc1ccc(F)c(Cl)c1`, the % cells with GFP-LC3 spots is 9.25% (inactive) and the toxicity is 10.7%.
The like results for `CCOC(=O)/C(C#N)=C/c1ccc(N2CCN(Cc3ccccc3)CC2)cc1` were, in that order, 10.3% (inactive) and 10.6%.
